A selection: hits, their analogues and other compounds. The true share with any hit is near 2.6%.
Cruzain noTriton – blocks cruzain activity in detergent-free assay | P25779 | purified cruzain, Z-FR-AMC fluorescence, no detergent | Potency, µM, inactives show max response, negative = inhibition, actives largely listed as inhibitors | 2.3% of 200,000 active | AID 1476;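 further: plate controls were enzyme without inhibitor for no effect and buffer without enzyme for full effect; nearly all actives have a fitted effect of over 40% in size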
Target sequence (P25779 123-467 limits assumed): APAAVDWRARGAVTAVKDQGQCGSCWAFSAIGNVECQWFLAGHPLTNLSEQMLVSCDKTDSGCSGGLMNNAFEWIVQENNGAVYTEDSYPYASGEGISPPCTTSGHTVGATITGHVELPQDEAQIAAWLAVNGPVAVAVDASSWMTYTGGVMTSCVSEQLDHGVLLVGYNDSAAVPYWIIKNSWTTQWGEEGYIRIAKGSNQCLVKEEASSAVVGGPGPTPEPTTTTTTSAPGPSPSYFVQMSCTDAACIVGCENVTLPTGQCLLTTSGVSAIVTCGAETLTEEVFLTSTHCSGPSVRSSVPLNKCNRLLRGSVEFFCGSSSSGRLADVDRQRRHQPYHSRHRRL
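Detergent-free condition (0.00005% Triton X-100) in acetate buffer pH 5.5 with DTT. 1.5 nM enzyme and compound were pre-mixed 15 min, then 2 uM Z-FR-AMC substrate added; reaction progress from fluorescence change between first and third reads (60 s).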
Cruzain Triton – blocks cruzain activity in presence of Triton detergent; 0.43% of 200,000 active; purified cruzain, Z-FR-AMC fluorescence, 0.01% Triton; P25779; Potency, µM, for the others: max response, negative = inhibition, usual class: inhibitors;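 further: plate controls were neutral wells for no effect and buffer without enzyme for full effect; nearly all actives have a fitted effect of over 40% in size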
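15 min RT preincubation of 1.5 nM cruzain with compound, then 2 uM Z-FR-AMC added; kinetic AMC fluorescence, 60 s delta. Triton X-100 0.01%, pH 5.5.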
Numbers without * were called inactive; ? = inconclusive; ! = a repeat was not active. The call rests on the fitted dose curve; in most records, active means well fitted curve in the direction sought with a large enough effect; inconclusive means small, poorly fitted or top-dose-only effect, or another doubt; inactive means no such curve, though single readings can be large; an effect the other way counts as inactive or inconclusive. Potency means the concentration at half of the fitted maximal effect.

SMILES | Cruzain noTriton | Cruzain Triton
CCCCCCCCCCCCCCCC(=O)NCC(=O)O | 4% | 0%
CC[C@H](C)[C@H](NC(=O)[C@H](Cc1ccc(O)cc1)NC(=O)[C@@H](N)C(C)C)C(=O)N[C@@H](Cc1cnc[nH]1)C(=O)N1CCC[C@H]1C(=O)N[C@@H](Cc1ccccc1)C(=O)O | 16µM* | 14µM*
O=c1c(O)c(-c2cc(O)c(O)c(O)c2)oc2cc(O)cc(O)c12 | 13µM* | ?
COc1cccc(C(=O)NCC(c2ccc(N(C)C)cc2)N2CCc3ccccc32)c1 (stereo not drawn) | ? | -13%
COC(=O)CCC(=O)OC1(C)C(=O)C=C2C=C(c3ccc(C#N)cc3)OC=C2C1=O (stereo not drawn) | 13% | 3%
O=C1C2CCCN2c2ccc(S(=O)(=O)N3CCOCC3)cc2N1Cc1ccccc1F (stereo not drawn) | 7% | -3%
Cc1cc(NC(=O)COC(=O)c2n[nH]c3ccccc23)no1 | 2% | 1%
Cc1ccc(N2C(=O)[C@@H]3[C@H](C2=O)C2CCCN2[C@@H]3C(=O)c2ccccc2)cc1 (stereo partly drawn) | ? | -4%
CCc1ccc(NC(=O)N(Cc2ccco2)C(C)c2cccs2)cc1 (stereo not drawn) | 1% | 2%
CN(c1ccccc1)S(=O)(=O)c1ccc(Cl)c(C(=O)Nc2ccc(-c3nc4ccccc4[nH]3)cc2)c1 | 13µM* | -4%
COc1cc(NC(=O)COc2ccc(Cl)cc2)ccc1-c1cc2ccccc2oc1=O | 5µM* | 0%
CN(C)CCCNc1oc(/C=C/c2ccc(F)cc2)nc1C#N | 25µM* | ?
CCn1c(CCCNC(=O)c2ccc(F)cc2)nc2ccccc21 | -7% | 5%
CC(C)(C)C1CCc2c(sc(NC(=O)C3c4ccccc4Oc4ccccc43)c2C(N)=O)C1 (stereo not drawn) | 10µM* | -8%
NS(=O)(=O)c1cc(C(=O)O)c(O)c2ccccc12 | 3% | 3%
O=C(COc1ccc2ccccc2c1)NCCNC(=O)COc1ccc2ccccc2c1 | 25µM* | 7%
CCOC(=O)c1ccc(N2CCN(c3cc(C)ccc3C)CC2)c(NC(=O)Nc2ccccc2)c1 | 7.9µM* | 0%
Cn1ncc(Br)c1C(=O)N/N=C/c1cccc(OC2CSC2)c1 | 3% | -10%
CC[C@@H]1[C@@H]2Cc3ccc(O)cc3[C@@]1(CC)CCN2C | -4% | 0%
Cc1cc(NC(=O)c2ccc(F)cc2)ccc1-c1cc2ccccc2oc1=O | 5% | -2%
CCn1c2ccccc2c2cc(NC(=O)CSc3nnc(-c4cccc(Cl)c4)o3)ccc21 | 10µM* | 6%
CCNc1ncc2nc(-c3ccc(F)cc3)c(=O)n(CCOC)c2n1 | 2% | 0%
Cc1cccc(N2CCN(C(c3ccc(F)cc3)c3nnc(-c4ccccc4)o3)CC2)c1C (stereo not drawn) | ? | -3%
Brc1cc(Oc2cc(Br)c(Br)c(Br)c2Br)c(Br)c(Br)c1Br | ? | 5%
CC(C)NC(=S)N=Nc1c(O)[nH]c2ccc(C(C)C)cc12 | 4% | -8%
SMILES | Cruzain noTriton | Cruzain Triton
c1ccc2c(c1)[nH]c1c(NCC3CCCO3)ncnc12 (stereo not drawn) | 25µM* | -30%
Cc1cccc(N=C2NC(=O)S/C2=C\c2ccco2)c1 | ? | -4%
Nc1cc(C(=O)O)ccc1Nc1ccccc1 | -4% | -1%
c1ccc(Nc2ncnc3sc4c(c23)CCC4)cc1 | -7% | -5%
COc1cccc(-c2nnc3sc(CN4CCCCC4)cn23)c1 | -4% | 2%
O=C(CCN1N=C(c2ccccc2)CCC1=O)NCCc1ccc(Cl)cc1 | 14% | -3%
Nc1ccc(N)c(Cl)c1 | -28% | -8%
COc1cc(C(=O)Nc2nc(-c3ccc(Cl)cc3)c(C)s2)ccc1OCC(=O)Nc1ccc(F)cc1 | 16µM* | -1%
CCn1c(CCNC(=O)c2ccc(F)cc2)nc2ccccc21 | 2.5µM* | 22µM*
CCOc1ccc(/C=C/c2nc(C#N)c(NCc3ccccc3)o2)cc1 | 3% | -6%
CCO | 3% | 6%
CN(c1ccccc1)S(=O)(=O)c1ccc(NC(=S)NC(=O)c2ccccc2)cc1 | ? | 2%
Cc1ccc2[nH]c(=O)c(CN(Cc3nnnn3Cc3ccccc3)C3CCCC3)cc2c1 | 3% | -13%
CC(/C=N\Nc1nnc2c(n1)[nH]c1c(C)cccc12)=C\c1ccco1 | 4µM* | 2%
CCCn1c(C)cc(/C=C(\C#N)C(=O)OCC(=O)Nc2ccc(OC)c(Cl)c2)c1C | -12% | -10%
COC(=O)c1cc(-c2ccc(Br)cc2)on1 | -14% | 1%
Cc1cc2c(C(C)C)c(O)c(O)c(C=O)c2c(O)c1-c1c(C)cc2c(C(C)C)c(O)c(O)c(C=O)c2c1O | ? | 25µM*!
COc1cc(/C=c2\sc3n(c2=O)C(c2ccccc2)C(c2ccccc2)=NN=3)ccc1O (stereo not drawn) | 16µM* | 5%
COC(=O)c1c(NC(=O)CN2C(=O)c3ccccc3C2=O)sc(Cc2ccc3c(c2)OCO3)c1C | 10µM* | -1%
Cc1ccc(CNc2oc(-c3ccco3)nc2S(=O)(=O)c2ccccc2)cc1 | 32µM* | ?
COc1ccccc1C1C2=C(N=c3s/c(=C/c4cccc(OCC(=O)O)c4)c(=O)n31)c1ccccc1CC2 (stereo not drawn) | ? | 28µM*
O=S(=O)(c1ccc(F)cc1)N1CCN(c2nc(-c3ccc(F)cc3)cs2)CC1 | 10µM* | -1%
COc1ccc(C(C(=O)NCc2ccccc2)N(C(=O)Cn2nnc3ccccc32)c2cccc(OC)c2)cc1 (stereo not drawn) | -15% | -2%
CCOc1ccc(-n2c(SCC(=O)Nc3cc(OC)c([N+](=O)[O-])cc3C)nc3ccccc32)cc1 | 7.9µM* | -2%
Cc1ccc(C(=O)Nc2ccc(S(=O)(=O)N3CCc4ccccc43)cc2)o1 | -16% | 0%
SMILES | Cruzain noTriton | Cruzain Triton
CCOC(=O)C(CC)Sc1nnc2c3cc(C)ccc3n(C)c2n1 (stereo not drawn) | ? | -13%
CC(C)CNCCc1ccccn1 | 7% | 3%
N=c1c(C(=O)NCC2CCCO2)cc2c(=O)n3ccccc3nc2n1Cc1cccnc1 (stereo not drawn) | ? | 28µM*
Cc1cc(C)cc(-n2ccnc(NCCc3ccccc3)c2=O)c1 | -5% | -1%
C=C(C)Cn1c(CCCNC(=O)CC)nc2ccccc21 | 6% | 0%
CCN1CCCC1Cn1c(-c2ccccc2)nc2c(NCCOC)nc(C)nc21 (stereo not drawn) | -7% | -11%
COc1ccc(CNc2nc(-c3ccc(N(C)C)cc3)nc3ccccc23)c(OC)c1 | ? | -11%
COc1cccc(-n2c(SCC(=O)Nc3sc4c(c3C(N)=O)CCC4)nc3ccccc3c2=O)c1 | 25µM* | 2%
CC1CCCN(c2ncnc3c2nnn3C)C1 (stereo not drawn) | -4% | -2%
COc1ccc(-c2csc(NC(=O)c3cccc(S(=O)(=O)N4CCN(C)CC4)c3)n2)cc1 | -5% | -3%
O=S(=O)(N/N=C1\CC(c2ccccc2)Oc2ccccc21)c1ccccc1 (stereo not drawn) | -23% | -1%
Cc1cc(C)c(S(=O)(=O)NCC(c2ccc(N(C)C)cc2)N2CCOCC2)c(C)c1 (stereo not drawn) | 6% | 0%
CCOc1ccccc1-n1nnnc1SCC(=O)Nc1cc(C)on1 | 1% | 3%
Cc1nnc(N/N=C/c2ccc(O)c([N+](=O)[O-])c2)[nH]c1=O | -3% | -4%
Clc1nc(Nc2ccccc2)nc(Nc2ccccc2)n1 | -8% | -6%
C[C@@H]1C(c2ccccc2)=NN(c2ccc(Br)cc2)[C@H]1C(=O)N1CCOC1=O | ? | -2%

Screening results deposited in PubChem BioAssay by National Center for Advancing Translational Sciences (NCATS).
